For assay [1], the target named is Platelet-activating factor acetylhydrolase IB subunit alpha1 (Homo sapiens) (UniProt Q15102). The assay is described as follows: inhibition of PAF acetylhydrolase 1B subunit 3 – biochemical, fluorescence polarization, human, confirmation (AID 493032;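 active = average inhibition over triplicate runs above the hit cutoff set in the earlier primary screen, cut at about 25% in these data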;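 note: 0% = enzyme with DMSO and 100% = wells lacking PAFAH1B3 protein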). The settings on record: recombinant PAFAH1B3, FP-Rh activity-based probe, at 3.39 µM, hits give high values.
Assay [2] can be described thus: reduced OD of V66 E. coli with T4 gene 2 phage – absorbance, RecBCD inhibitor project, confirmation (AID 651982;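 active = mean inhibition over triplicates exceeding the hit threshold derived in the original primary screen, cut at about 11% in these data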). The settings on record: E. coli V66 + T4 2- phage, growth OD; at 11.9 µM; hits give high values.
Assay [3] is described as follows: bacterial growth inhibition – absorbance, high throughput, counter-screen for RecBCD inhibitor project (AID 651983; in the data active = inhibition above about 20%;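 note: E. coli strain V66 grown with compound alone and no phage infection; 0% = bacteria with DMSO vehicle only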). The settings on record: E. coli viability, absorbance (OD) growth; at 11.9 µM; hits give high values.
Assay [4] can be described thus: reduced optical density, T4-challenged addAB+ bacteria – absorbance, E. coli V3065, T4 phage, counter-screen for RecBCD inhibitor project, confirmation (AID 651984;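 active = mean inhibition above the solvent-only control wells' mean plus 3 SD, cut at about 22% in these data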;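 note: higher means less bacterial growth from phage killing when AddAB is blocked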). The settings on record: E. coli expressing H. pylori AddAB + T4 phage, OD growth; at 11.9 µM; hits give high values; gene 2 mutant T4, recBCD-deleted host. For orientation: Counterscreens check selectivity or assay interference.

A short description of assay [5]: reduced OD of T4-infected AddAB+ E. coli – absorbance, E. coli V3065, T4 phage, triplicate, AddAB inhibitor project, confirmation (AID 488942;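 active = mean inhibition above a set limit taken from the earlier primary screen, cut at about 13% in these data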;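 note: higher means less bacterial growth since AddAB block lets phage replicate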). The settings on record: E. coli V3065 expressing H. pylori AddAB, at 11.9 µM, hits give high values, T4 phage with gene 2 nonsense mutations.
The nature of assay [6]: reduced OD of phage-infected RecBCD+ V66 E. coli – absorbance, mutant T4 phage, counter-screen for AddAB inhibitor project (AID 488955;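 active = mean inhibition above the mean of solvent-only control wells plus 3 SD, cut at about 4% in these data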;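 note: optical density read after an 18 h incubation at 37 °C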). To be noted: OD growth, at 11.9 µM, hits give high values.
Assay [7] is described as follows: bacterial growth inhibitors – absorbance, counter-screen for AddAB inhibitor project, confirmation (AID 488956). The settings on record: bacterial viability, absorbance (AddAB counterscreen); at 11.9 µM; hits give high values.
For assay [8], the target named is Nuclear receptor coactivator 3 (Homo sapiens) (UniProt Q9Y6Q9). Description: NCOA3 GAL4-fusion reporter inhibition – cell-based, luminescence, quadruplicate, confirmation (AID 588792;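 active = mean inhibition over 43.08%, the solvent-only control mean plus 3 SD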;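 note: 0% = DMSO treated cells and 100% = gossypol at 36 µM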). The settings on record: HEK293 GAL4-SRC3 luciferase reporter, at 3.6 µM, hits give high values. (In general: In a reporter assay the amount or activity of a reporter protein is the signal.)

For assay [9], the system named is transactivating tegument protein VP16 (Human herpesvirus 1), Gal4-VP16 luciferase reporter. Description: repression of VP16-driven luciferase reporter – cell-based, luminescence, high throughput, counter-screen for SRC3 inhibitor project (AID 588794; in the data active = inhibition above about 30%). To be noted: mammalian cells, at 3.6 µM, hits give high values.
The target of assay [10] is Nuclear receptor coactivator 1 (Homo sapiens) (UniProt Q15788). The assay is described as follows: NCOA1 GAL4-fusion reporter inhibition – cell-based, luminescence, quadruplicate, confirmation (AID 588820;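 active = mean inhibition above 46.68%, the untreated control wells mean plus 3 SD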;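 note: 0% = DMSO wells and 100% = gossypol 36 µM treated wells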). The settings on record: HEK293 GAL4-SRC1 luciferase reporter, at 3.6 µM, hits give high values.
A short description of assay [11]: repression of VP16-driven luciferase reporter – cell-based, luminescence, high throughput, counter-screen for SRC1 inhibitor project (AID 588824). To be noted: cell-based VP16 transactivation luciferase luminescence; at 3.6 µM; hits give high values.
Assay [12] addresses Photoreceptor-specific nuclear receptor (Homo sapiens) (UniProt Q9Y5X4). The assay is described as follows: retest of NR2E3-NCOR disrupting agonists – cell-based, luminescence, CHO-S two-hybrid, confirmation (AID 624378;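 active = average inhibition above a cutoff equal to the mean inhibition of all tested compounds plus one SD, cut at about 70% in these data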;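 note: 0% = DMSO in NR2E3 cells and 100% = DMSO in cells lacking NR2E3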). To be noted: CHO-S mammalian two-hybrid NR2E3-NCOR, luciferase luminescence; at 3.98 µM; hits give high values.
The nature of assay [13]: nonselective effects on VP16 transactivation – cell-based, luminescence, CHO-S, high throughput, counter-screen for NR2E3 agonist project, confirmation (AID 624379;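 active = mean inhibition above a cutoff equal to the average over all tested compounds plus one standard deviation, cut at about 70% in these data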;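 note: 0% = DMSO with VP16-transfected cells and 100% = DMSO with cells lacking VP16; higher means less reporter light so more repression of VP16 activity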). To be noted: CHO-S GAL4-VP16 luciferase reporter, at 3.98 µM, hits give high values.
Assay [14] relates to transactivating tegument protein VP16 (Human herpesvirus 1). Description: compounds suppressing VP16-driven luciferase signal – cell-based, luminescence, single concentration, counter-screen for SRC2 inhibitor project (AID 652007; in the data active = inhibition above about 36%). To be noted: cell-based VP16 transactivation luciferase reporter, at 8.9 µM, hits give high values.
For assay [15], the target named is Nuclear receptor coactivator 2 (Homo sapiens) (UniProt Q15596). Description: inhibition of GAL4-SRC2 driven luciferase expression – cell-based, luminescence, HEK293, triplicate, confirmation (AID 652008;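 active = mean inhibition above 46.5%, the solvent-only control mean plus 3 SD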;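 note: 0% = DMSO-treated cells and 100% = Gossypol at 36 µM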). To be noted: HEK293 GAL4-SRC2 luciferase reporter, at 8.9 µM, hits give high values.
The nature of assay [16]: VP16-driven transactivation reporter suppression – cell-based, luminescence, HEK293, counter-screen for COUP-TFII antagonist project (AID 687007; in the data active = inhibition above about 13%). To be noted: HEK293 Gal4-VP16 luciferase reporter, at 8.5 µM, hits give high values.
The target in assay [17] is COUP transcription factor 2 (Homo sapiens) (UniProt P24468). Description: retest of COUP-TFII reporter suppressors – cell-based, luciferase reporter, HEK293, triplicate, confirmation (AID 687008;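 active = mean inhibition over three repeats above a set limit taken from the earlier primary screen, cut at about 38% in these data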;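 note: 100% = cells given the luciferase reporter alone without the COUP-TF2 vector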). The settings on record: HEK293 NGFI-A luciferase reporter, luminescence; at 8.5 µM; hits give high values.
Assay [18] addresses Toll-like receptor 9 (Homo sapiens) (UniProt Q9NR96). Description: disruptors of TLR9 binding to MyD88 – cell-based, CHO, BLA complementation, fluorescence, triplicate, confirmation (AID 540250;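 active = mean inhibition across three repeats above about 21% taken from the earlier screen, limit read from the data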;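 note: blue over green emission ratio reports constitutive TLR9 MyD88 association via BLA complementation; 0% = DMSO vehicle wells and 100% = clavulanate BLA inhibitor wells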). To be noted: CCF4 FRET ratio, at 4.98 µM, hits give high values.
The nature of assay [19]: BLA reporter readout interference – cell-based, fluorescence, artefact control for TLR9-MyD88 binding inhibitor project (AID 540251;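 active = mean inhibition above a 50% cutoff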;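 note: counterscreen of TLR9-MyD88 hits on CMV-driven BLA in CHO-K1 cells; 0% = DMSO alone and 100% = clavulanate blocking BLA; higher means less blue over green ratio so more BLA blockade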). The settings on record: CHO-BLA cells, CCF4 FRET ratio, at 4.98 µM, hits give high values.
The nature of assay [20]: CHO cell viability loss – luminescence, single concentration, cytotoxicity control for TLR9-MyD88 binding inhibitor project (AID 588336; in the data active = inhibition above about 11%). To be noted: TLR9-MyD88 CHO cells cytotoxicity, at 4.98 µM, hits give high values.
The target of assay [21] is Serine protease HTRA1 (Homo sapiens) (UniProt Q92743). Description: confirming inhibition of human HTRA1 – biochemical, fluorescence polarization, confirmation (AID 540248;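 active = mean inhibition over three repeats above a set limit taken from the earlier primary screen, cut at about 37% in these data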;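 note: 0% = HTRA1 with DMSO and 100% = wells lacking HTRA1; inhibitors block probe binding so polarization drops and inhibition rises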). The settings on record: recombinant HTRA1, FP-rhodamine activity-based probe, at 5.96 µM, hits give high values. Background: Polarisation of emitted light reports the rotation of a fluorescent probe.
Assay [22] concerns the target (Lyso)-N-acylphosphatidylethanolamine lipase (Mus musculus) (UniProt Q8VD66). Description: mouse ABHD4 hydrolase blockers, triplicate – biochemical, fluorescence polarization, confirmation (AID 720658;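 active = mean inhibition across replicates above the hit cutoff set in the primary screen, cut at about 30% in these data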;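 note: 0% = wild-type ABHD4 with DMSO and 100% = catalytically dead S159A mutant with DMSO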). To be noted: purified mABHD4, FP-Rh probe fluorescence polarization; at 8.92 µM; hits give high values.
The target in assay [23] is Receptor-interacting serine/threonine-protein kinase 2 (Homo sapiens) (UniProt O43353). Description: inhibitors of RIPK2 association with NOD2 – fluorescence, CHO cells, BLA complementation, triplicate, confirmation (AID 624370;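 active = mean inhibition across replicates above a set limit taken from the earlier primary screen, cut at about 21% in these data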;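 note: 0% = DMSO-only wells and the high end = clavulanate BLA-blocked wells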). To be noted: CCF4 FRET, at 4.98 µM, hits give high values.
Assay [24] in a line: BLA reporter readout interference – cell-based, CHO-K1 CMV-bla, CCF4 FRET, fluorescence, artefact control for NOD2-RIPK2 interaction inhibitor project, confirmation (AID 624371;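 active = mean inhibition above the low-control mean inhibition plus three low-control SD, cut at about 11% in these data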;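 note: 0% = DMSO only wells and 100% = clavulanate high control wells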). The settings on record: CCF4 FRET ratio, counterscreen, at 4.98 µM, hits give high values.

Unmarked numbers belong to inactive results. This is one part of the list. The source made the active and inactive calls. Cut-off read from the data, not from the text of the source, unless noted: active = inhibition above about 25%; inactive = the rest.

As usually defined, the inhibition is the change of the read-out against control, counted positive when it falls.

Sequence of Toll-like receptor 9 (Homo sapiens) (Q9NR96 whole entry, looked up): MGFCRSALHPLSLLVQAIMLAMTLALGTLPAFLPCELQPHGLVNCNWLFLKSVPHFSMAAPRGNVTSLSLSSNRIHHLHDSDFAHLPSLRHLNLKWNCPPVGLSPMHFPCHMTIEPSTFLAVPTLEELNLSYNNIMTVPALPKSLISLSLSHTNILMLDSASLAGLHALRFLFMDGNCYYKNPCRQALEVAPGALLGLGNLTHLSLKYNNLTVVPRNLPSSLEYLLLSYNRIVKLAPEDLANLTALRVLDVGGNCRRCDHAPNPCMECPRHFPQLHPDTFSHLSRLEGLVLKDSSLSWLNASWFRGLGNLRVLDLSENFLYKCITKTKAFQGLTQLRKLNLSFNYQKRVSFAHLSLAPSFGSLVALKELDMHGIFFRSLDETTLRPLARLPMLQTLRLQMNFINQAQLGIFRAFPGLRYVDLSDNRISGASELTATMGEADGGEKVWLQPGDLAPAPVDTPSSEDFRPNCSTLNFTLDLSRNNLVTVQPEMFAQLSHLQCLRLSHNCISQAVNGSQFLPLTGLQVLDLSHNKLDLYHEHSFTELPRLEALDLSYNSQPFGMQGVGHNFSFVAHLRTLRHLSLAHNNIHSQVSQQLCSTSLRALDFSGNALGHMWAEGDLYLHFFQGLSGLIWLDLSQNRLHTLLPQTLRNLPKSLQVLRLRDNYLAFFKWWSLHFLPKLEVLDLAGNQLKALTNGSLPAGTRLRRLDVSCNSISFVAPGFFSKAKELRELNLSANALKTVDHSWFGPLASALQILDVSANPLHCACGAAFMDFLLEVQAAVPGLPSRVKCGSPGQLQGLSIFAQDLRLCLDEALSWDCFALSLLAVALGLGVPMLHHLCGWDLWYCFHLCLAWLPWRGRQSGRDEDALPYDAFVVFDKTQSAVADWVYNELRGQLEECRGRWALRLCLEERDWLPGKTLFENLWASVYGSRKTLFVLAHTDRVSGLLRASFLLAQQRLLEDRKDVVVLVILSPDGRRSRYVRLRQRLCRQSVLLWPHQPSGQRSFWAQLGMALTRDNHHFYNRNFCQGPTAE
Sequence of (Lyso)-N-acylphosphatidylethanolamine lipase (Mus musculus) (Q8VD66 whole entry, looked up): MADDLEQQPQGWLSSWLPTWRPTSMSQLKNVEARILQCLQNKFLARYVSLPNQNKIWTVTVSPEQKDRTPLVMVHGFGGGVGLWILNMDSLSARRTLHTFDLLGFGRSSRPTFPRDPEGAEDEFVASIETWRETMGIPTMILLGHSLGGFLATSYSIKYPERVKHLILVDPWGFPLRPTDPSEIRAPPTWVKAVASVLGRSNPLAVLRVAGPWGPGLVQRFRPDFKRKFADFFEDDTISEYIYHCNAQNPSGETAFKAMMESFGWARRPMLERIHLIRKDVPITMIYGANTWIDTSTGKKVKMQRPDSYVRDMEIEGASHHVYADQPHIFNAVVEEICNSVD
Sequence of COUP transcription factor 2 (Homo sapiens) (P24468 whole entry, looked up): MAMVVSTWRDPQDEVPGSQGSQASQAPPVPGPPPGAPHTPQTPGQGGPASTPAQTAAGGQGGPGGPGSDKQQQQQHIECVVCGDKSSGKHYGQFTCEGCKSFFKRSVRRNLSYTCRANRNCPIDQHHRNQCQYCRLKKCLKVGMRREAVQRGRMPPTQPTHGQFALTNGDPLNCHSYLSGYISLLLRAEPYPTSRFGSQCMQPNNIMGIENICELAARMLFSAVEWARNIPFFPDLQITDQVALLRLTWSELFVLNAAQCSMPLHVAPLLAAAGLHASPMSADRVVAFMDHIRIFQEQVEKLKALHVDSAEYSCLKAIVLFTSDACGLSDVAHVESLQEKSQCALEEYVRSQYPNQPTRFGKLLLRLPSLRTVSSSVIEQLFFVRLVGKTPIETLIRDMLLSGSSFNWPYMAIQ
Sequence of Nuclear receptor coactivator 3 (Homo sapiens) (Q9Y6Q9 whole entry, looked up, the tested form may be a part): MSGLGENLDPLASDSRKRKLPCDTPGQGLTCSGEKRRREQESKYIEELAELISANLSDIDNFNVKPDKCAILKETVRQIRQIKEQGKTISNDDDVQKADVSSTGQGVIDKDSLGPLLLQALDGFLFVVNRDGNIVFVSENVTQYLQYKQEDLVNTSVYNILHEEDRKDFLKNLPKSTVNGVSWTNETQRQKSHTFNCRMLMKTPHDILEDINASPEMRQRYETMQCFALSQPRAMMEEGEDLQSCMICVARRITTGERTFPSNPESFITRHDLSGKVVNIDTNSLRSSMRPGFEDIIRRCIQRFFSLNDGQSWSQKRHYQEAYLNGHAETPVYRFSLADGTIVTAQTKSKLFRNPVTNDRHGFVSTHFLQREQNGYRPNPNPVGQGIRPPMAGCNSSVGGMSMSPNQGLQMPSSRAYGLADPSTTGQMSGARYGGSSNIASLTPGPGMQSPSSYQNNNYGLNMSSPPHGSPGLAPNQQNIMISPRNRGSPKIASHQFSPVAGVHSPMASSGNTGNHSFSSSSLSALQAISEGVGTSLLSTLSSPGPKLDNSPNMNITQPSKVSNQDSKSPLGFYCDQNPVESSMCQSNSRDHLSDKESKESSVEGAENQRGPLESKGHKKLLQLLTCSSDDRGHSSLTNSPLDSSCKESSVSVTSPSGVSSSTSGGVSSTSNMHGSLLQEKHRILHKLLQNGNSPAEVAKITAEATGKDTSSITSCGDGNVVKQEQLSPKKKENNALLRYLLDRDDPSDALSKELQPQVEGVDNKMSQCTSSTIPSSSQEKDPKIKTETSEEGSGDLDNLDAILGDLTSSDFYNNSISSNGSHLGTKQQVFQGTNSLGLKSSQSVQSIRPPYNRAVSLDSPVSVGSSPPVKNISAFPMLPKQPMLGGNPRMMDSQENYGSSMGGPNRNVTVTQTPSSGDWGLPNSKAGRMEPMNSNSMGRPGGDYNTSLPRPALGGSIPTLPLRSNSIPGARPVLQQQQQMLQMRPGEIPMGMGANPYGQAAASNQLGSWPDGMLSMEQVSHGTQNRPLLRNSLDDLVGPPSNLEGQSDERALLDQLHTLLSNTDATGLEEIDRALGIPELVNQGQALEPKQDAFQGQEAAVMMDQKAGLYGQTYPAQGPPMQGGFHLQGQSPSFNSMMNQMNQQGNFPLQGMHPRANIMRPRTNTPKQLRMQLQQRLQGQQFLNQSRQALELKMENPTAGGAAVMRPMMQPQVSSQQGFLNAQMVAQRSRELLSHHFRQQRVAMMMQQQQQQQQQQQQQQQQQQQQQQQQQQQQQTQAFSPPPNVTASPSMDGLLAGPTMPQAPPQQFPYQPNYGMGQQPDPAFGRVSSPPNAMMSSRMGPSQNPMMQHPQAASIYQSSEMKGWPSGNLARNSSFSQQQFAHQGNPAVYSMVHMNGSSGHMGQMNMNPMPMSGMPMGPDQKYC
Sequence of Receptor-interacting serine/threonine-protein kinase 2 (Homo sapiens) (O43353 whole entry, looked up): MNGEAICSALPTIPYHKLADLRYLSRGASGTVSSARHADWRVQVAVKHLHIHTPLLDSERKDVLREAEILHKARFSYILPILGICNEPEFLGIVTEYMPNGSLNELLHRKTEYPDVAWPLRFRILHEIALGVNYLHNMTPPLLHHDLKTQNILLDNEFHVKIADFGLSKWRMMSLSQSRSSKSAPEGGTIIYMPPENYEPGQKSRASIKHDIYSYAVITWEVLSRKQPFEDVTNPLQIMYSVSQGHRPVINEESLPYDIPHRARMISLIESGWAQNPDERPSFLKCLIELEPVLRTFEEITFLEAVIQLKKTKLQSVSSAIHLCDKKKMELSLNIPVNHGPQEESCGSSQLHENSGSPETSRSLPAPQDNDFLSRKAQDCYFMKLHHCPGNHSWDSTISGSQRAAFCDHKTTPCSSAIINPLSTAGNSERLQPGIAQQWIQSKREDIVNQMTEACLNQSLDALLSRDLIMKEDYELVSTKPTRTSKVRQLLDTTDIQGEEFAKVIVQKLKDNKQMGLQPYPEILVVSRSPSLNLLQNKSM
Sequence of Platelet-activating factor acetylhydrolase IB subunit alpha1 (Homo sapiens) (Q15102 whole entry, looked up): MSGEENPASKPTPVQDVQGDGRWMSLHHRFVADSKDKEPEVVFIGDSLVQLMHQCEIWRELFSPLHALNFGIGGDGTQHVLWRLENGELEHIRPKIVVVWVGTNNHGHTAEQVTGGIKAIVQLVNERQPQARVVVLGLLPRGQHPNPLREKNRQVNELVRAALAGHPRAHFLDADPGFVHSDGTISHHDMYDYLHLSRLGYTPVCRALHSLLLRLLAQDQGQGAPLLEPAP
Sequence of Photoreceptor-specific nuclear receptor (Homo sapiens) (Q9Y5X4 whole entry, looked up): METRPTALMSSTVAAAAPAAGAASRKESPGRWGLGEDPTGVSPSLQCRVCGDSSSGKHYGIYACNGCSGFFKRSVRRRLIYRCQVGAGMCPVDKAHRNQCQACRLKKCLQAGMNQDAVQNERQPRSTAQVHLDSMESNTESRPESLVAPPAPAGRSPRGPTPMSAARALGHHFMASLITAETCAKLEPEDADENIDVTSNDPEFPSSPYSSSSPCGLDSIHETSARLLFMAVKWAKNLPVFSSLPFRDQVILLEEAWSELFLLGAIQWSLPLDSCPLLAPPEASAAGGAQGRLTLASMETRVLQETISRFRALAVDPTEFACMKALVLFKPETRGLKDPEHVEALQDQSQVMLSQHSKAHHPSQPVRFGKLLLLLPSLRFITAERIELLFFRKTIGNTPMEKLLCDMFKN

Consider `ON=C1/C(=N\O)CC2(C/C1=N/O)OCCO2`, for which the inhibition was 27.1% (active) in [1], 1.75% in assay [2], 4.59% in [3] and -10.8% in assay [4].

As to `O=C1CCC(=O)N(O)CCCCCNC(=O)CCC(=O)N(O)CCCCCNC(=O)CCC(=O)N(O)CCCCCN1`, the inhibition is 31% (active) in [5]; 24.5% (active) in assay [6]; 17.4% in [7]; 19.5% (active) in assay [2]; 25% (active) in [3]; 29.4% (active) in [4].

As for `COc1c(N2CCN(C(=S)Nc3ccccc3F)C(C)C2)c(F)cc2c(=O)c(C(=O)O)cn(C3CC3)c12` (configuration not stated), the inhibition in assay [5] is 102% (active); in [6], 100% (active); in assay [7], 101% (active); in assay [2], 102% (active); in assay [3], 103% (active); in assay [4], 101% (active).

On to `Nc1nonc1-n1nnc(C(=O)N/N=C/c2cc(Br)ccc2O)c1CSC1=NCCS1`, for which the inhibition in [5] is 14.2% (active); in assay [6] it was 16% (active); in [7], 9.73%; in [8], 42.7%; in assay [9] it was 34.5% (active); in assay [10], 41%. Moreover, the inhibition in assay [11] is 33.4% (active); in assay [2] it was 6.91%; in assay [3], 9.92%; in [4], 10.8%.

For the molecule `O=C(OCC(=O)c1cccs1)c1ccc([N+](=O)[O-])o1`, the inhibition was 73.1% (active) in assay [5], 1.72% in [6] and 6.32% in [7].

On to `COc1ccc(C(=O)c2oc3ccc(Br)cc3c2NC(C)=O)cc1`, for which the inhibition in assay [5] is -2.85%; in assay [6], -1.5%; in assay [7], -3.05%.

Consider `O=C(NCC1CCCO1)C(C(=O)c1ccccc1)n1cc(Cl)ccc1=O` (configuration not stated), for which the figures for the inhibition in assay [5], in [6] and in assay [7] were -2.76%, -0.21% and -1.24%, respectively.

Turning to `CC(=O)c1c(C)n([O-])c2ccccc2[n+]1=O`, the inhibition in assay [5] is 100% (active); in [6], 26.2% (active); in assay [7], 89.7% (active); in assay [2], 16.9% (active); in [3] it was 21.4% (active); in [4], 87.7% (active).

For the molecule `Cc1cn(C2C=CC(CO)O2)c(=O)[nH]c1=O` (configuration not stated), the inhibition in assay [5] is 83.8% (active); in assay [6] it was 6.53% (active); in assay [7] it was 42.2% (active); in assay [2] it was 14.1% (active); in assay [3] it was 8.16%; in assay [4], 54.6% (active).

Regarding `CCOC(=O)c1ccc(NC(=O)Cn2cnc3cc(C)c(C)cc32)cc1`, the inhibition in assay [5] was 24.2% (active); in assay [6] it was 18.4% (active); in assay [7], 21.4%; in assay [12] it was 96% (active); in assay [13], 87.5% (active); in assay [2], 13.5% (active). Moreover, the inhibition was 14.5% in [3]; 21.8% (active) in [4]; 19.5% in assay [14]; 36.7% in assay [15]; 8.87% in [16]; 62.9% (active) in [17].

`CC(=O)N(O)CCCCCNC(=O)CCC(=O)N(O)CCCCCNC(=O)CCC(=O)N(O)CCCCCNC(=O)CCC(=O)O`: the inhibition in [5] was 13.8% (active); in assay [6], 14.4% (active); in [7], 2.8%; in [2] it was 7.53%; in assay [3], 11.4%; in assay [4], 12.5%.

Take `O=C(Cn1c(=O)sc2ccccc21)Nc1nc2c(s1)CCCC2`: the inhibition is 2.31% in [5], 4.07% (active) in assay [6] and 3.15% in assay [7].

On to `COC(=O)N/N=C/c1c[n+]([O-])c2ccccc2[n+]1[O-]`, for which the inhibition in [5] was 94.5% (active); in [6], 27.4% (active); in [7] it was 83.4% (active); in [2], 23.1% (active); in assay [3], 28% (active); in [4] it was 91.8% (active).

For `O=C(COC(=O)c1c2c(nc3ccccc13)/C(=C\c1cccs1)CCC2)Nc1ccccc1Cl`, the inhibition is 11.4% in [18], 18.4% in assay [19] and -3.1% in assay [20].

For `CCN(CC)c1ccc(/C=N/Nc2nc(C)cc(C)n2)c(O)c1`, the inhibition in [21] was 61.8% (active).

For `CS(=O)(=O)c1sc2nc(-c3ccccc3)cc(-c3ccccc3)c2c1N`, the inhibition was 31.1% (active) in [18], 31.6% in assay [19] and -0.85% in [20].

Consider `CC[C@@H]1Cc2cc(O)ccc2C2=C1c1ccc(O)cc1C[C@H]2CC`, for which the inhibition in assay [21] was 47% (active); in assay [22], 31% (active).

Take `O=C(CCN1C(=O)c2ccccc2C1=O)NNC(=O)c1ccc(Cl)cc1Cl`: the inhibition in [18] was -3.93%; in [19], -2.36%; in [20] it was 1.44%.

Take `COc1cccc2sc(NNC(=O)c3nc4ccccc4s3)nc12`: the inhibition in [21] was 130% (active).

For the molecule `COc1ccccc1/C=C/C(=O)OCC(=O)NC1CCCCCC1`, the inhibition was -4.73% in assay [18], -6.03% in assay [19] and 0.37% in [20].

Regarding `O=Nc1c(O)cc(O)c2ccccc12`, the values for the inhibition in assay [21] and in assay [22] were 10.1% and 11.7%, respectively.

On to `COc1ccccc1CSc1ncc(-c2ccc([N+](=O)[O-])cc2)[nH]1`, for which the inhibition in [18] was 5.87%; in assay [19], 9.21%; in assay [20], 2.09%; in [23], 28.2% (active); in [24], 21.9% (active).

Values taken from PubChem BioAssay.
